Measurements from paper PMC7862700, “An all-to-all approach to the identification of sequence-specific readers for epigenetic DNA modifications on cytosine”.

How the values were obtained:
Assay in all cases: DAPPL (digital affinity profiling via proximity ligation, sequencing); 10 mM Tris-HCl pH 7.5, 50 mM NaCl, 1 mM DTT, 4% glycerol, room temperature, 30 min; GST-TFs on glutathione beads, 16-mer random dsDNA library, 0.1% formaldehyde crosslink after washing; high values mean tight binding
FEV = molecular target: T1, FEV (Homo sapiens, UniProt Q99581 1-238); details: protein: recombinant; tags: N-terminal GST; dsDNA, one strand shown
T1 sequence: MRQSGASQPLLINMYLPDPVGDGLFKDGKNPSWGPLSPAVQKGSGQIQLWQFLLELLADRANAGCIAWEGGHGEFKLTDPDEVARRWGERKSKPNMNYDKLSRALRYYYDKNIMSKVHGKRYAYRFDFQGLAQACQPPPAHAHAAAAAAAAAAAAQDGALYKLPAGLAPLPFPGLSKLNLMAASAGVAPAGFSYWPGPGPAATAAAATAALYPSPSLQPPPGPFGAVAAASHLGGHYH
How it was run: (§1)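 Each value of binding signal is a hexamer's read frequency for a factor divided by the same hexamer's frequency in the tag-only sample. Barcoded, bead-captured GST fusions of human transcription factors made in yeast were pooled with that sample and incubated with 200 nmole of a random double-stranded 16-mer DNA library in Tris/NaCl/DTT/glycerol buffer at room temperature for 30 min. Washing, 0.1% formaldehyde crosslinking, proximity ligation, PCR and Illumina NextSeq500 sequencing followed.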

ETV5 = ETV5 (Homo sapiens, UniProt P41161 1-510); details: protein: recombinant; tags: N-terminal GST; dsDNA, one strand shown
How it was run: as §1

HSF1 = HSF1 (Homo sapiens, UniProt Q00613 1-529); details: protein: recombinant; tags: N-terminal GST; chain copies: 3; dsDNA, one strand shown
How it was run: as §1

SPIC = molecular target: T2, SPIC (Homo sapiens, UniProt Q8N5J4 1-248); details: protein: recombinant; tags: N-terminal GST; dsDNA, one strand shown
T2 sequence: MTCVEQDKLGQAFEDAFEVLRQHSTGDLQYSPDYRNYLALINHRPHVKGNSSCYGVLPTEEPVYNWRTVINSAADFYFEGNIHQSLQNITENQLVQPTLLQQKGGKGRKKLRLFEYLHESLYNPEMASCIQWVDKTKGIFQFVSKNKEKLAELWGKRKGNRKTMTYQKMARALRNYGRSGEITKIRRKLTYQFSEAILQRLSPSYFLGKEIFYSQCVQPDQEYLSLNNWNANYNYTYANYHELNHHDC
How it was run: as §1

ELF4 = ELF4 (Homo sapiens, UniProt Q99607 1-663); details: protein: recombinant; tags: N-terminal GST; dsDNA, one strand shown
How it was run: as §1

ELK4 = molecular target: T3, ELK4 (Homo sapiens, UniProt P28324-2 1-405); details: protein: recombinant; tags: N-terminal GST; dsDNA, one strand shown
T3 sequence: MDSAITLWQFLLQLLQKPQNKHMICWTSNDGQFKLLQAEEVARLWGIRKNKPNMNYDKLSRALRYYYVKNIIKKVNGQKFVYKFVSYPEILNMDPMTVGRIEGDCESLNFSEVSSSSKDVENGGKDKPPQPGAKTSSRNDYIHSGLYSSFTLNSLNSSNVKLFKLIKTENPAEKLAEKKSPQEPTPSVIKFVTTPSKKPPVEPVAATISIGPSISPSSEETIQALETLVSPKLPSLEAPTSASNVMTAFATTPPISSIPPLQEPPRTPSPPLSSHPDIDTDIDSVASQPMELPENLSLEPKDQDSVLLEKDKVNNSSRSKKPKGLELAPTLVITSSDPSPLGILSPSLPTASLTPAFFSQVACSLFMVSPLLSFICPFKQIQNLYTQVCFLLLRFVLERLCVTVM
How it was run: as §1

ETV2 = molecular target: T4, ETV2 (Homo sapiens, UniProt O00321 1-342); details: protein: recombinant; tags: N-terminal GST; dsDNA, one strand shown
T4 sequence: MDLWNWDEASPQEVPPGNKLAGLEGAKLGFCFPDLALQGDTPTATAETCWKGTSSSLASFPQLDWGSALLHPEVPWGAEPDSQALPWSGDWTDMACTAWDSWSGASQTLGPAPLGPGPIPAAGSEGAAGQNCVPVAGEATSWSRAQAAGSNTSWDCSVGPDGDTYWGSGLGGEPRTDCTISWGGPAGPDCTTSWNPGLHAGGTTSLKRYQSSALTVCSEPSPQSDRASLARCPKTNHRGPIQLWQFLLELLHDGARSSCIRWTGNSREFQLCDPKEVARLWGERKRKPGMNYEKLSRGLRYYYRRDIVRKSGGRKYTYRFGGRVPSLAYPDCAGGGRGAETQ
How it was run: as §1

ELF3 = molecular target: T5, ELF3 (Homo sapiens, UniProt P78545 1-371); details: protein: recombinant; tags: N-terminal GST; dsDNA, one strand shown
T5 sequence: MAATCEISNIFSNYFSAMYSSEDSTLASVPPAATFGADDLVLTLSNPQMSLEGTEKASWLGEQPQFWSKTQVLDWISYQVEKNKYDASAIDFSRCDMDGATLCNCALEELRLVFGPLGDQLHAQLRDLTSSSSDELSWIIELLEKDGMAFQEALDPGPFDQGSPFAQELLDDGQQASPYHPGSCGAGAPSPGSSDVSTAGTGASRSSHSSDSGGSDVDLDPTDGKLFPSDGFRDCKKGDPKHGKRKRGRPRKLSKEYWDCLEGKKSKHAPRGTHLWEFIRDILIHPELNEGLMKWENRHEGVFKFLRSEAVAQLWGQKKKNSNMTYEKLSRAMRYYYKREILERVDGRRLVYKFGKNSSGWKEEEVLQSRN
How it was run: as §1

CRX = CRX (Homo sapiens, UniProt O43186 1-299); details: protein: recombinant; tags: N-terminal GST; dsDNA, one strand shown
How it was run: as §1

ETV1 = ETV1 (Homo sapiens, UniProt P50549 1-477); details: protein: recombinant; tags: N-terminal GST; dsDNA, one strand shown
How it was run: as §1

ERF = molecular target: T6, ERF (Homo sapiens, UniProt P50548 1-548); details: protein: recombinant; tags: N-terminal GST; dsDNA, one strand shown
T6 sequence: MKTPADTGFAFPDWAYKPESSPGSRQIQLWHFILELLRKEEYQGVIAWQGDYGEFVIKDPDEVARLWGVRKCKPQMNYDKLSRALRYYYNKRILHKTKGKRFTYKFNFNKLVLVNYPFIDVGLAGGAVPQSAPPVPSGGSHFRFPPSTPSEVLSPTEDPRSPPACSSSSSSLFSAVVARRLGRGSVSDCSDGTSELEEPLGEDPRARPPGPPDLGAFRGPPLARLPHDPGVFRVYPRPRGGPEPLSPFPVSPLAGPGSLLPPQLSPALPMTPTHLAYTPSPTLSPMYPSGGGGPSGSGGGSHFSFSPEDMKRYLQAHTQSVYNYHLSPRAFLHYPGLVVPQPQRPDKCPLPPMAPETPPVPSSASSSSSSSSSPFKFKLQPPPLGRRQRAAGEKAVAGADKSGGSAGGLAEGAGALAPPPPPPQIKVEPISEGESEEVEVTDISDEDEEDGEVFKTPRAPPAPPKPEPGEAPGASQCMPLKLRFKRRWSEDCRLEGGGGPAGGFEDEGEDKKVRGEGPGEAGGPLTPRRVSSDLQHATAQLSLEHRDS
How it was run: as §1

ETV3L = molecular target: T7, ETV3L (Homo sapiens, UniProt Q6ZN32 1-361); details: protein: recombinant; tags: N-terminal GST; dsDNA, one strand shown
T7 sequence: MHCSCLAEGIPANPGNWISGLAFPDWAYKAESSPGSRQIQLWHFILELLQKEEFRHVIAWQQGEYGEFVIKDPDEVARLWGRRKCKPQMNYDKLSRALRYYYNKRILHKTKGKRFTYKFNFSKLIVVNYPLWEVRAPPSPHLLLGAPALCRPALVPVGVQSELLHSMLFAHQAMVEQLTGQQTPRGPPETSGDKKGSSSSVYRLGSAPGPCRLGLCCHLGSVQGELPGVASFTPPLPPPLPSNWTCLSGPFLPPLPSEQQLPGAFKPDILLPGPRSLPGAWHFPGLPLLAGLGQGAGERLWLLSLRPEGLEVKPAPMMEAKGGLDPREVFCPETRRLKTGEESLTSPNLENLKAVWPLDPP
How it was run: as §1

ETS2 = molecular target: T8, ETS2 (Homo sapiens, UniProt P15036 1-469); details: protein: recombinant; tags: N-terminal GST; dsDNA, one strand shown
T8 sequence: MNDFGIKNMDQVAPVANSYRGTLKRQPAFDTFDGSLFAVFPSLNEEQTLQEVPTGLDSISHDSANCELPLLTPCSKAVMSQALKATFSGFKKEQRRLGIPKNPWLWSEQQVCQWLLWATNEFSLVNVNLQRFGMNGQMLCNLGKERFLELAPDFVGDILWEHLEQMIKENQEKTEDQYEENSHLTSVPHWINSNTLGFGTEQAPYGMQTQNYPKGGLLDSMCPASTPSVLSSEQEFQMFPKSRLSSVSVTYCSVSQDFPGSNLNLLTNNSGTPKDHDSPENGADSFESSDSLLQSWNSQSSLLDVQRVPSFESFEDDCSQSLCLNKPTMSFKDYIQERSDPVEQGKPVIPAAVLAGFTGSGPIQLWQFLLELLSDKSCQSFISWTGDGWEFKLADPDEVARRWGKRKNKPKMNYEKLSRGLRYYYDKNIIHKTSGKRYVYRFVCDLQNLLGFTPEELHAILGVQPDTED
How it was run: as §1

SPDEF = molecular target: T9, SPDEF (Homo sapiens, UniProt O95238 1-335); details: protein: recombinant; tags: N-terminal GST; dsDNA, one strand shown
T9 sequence: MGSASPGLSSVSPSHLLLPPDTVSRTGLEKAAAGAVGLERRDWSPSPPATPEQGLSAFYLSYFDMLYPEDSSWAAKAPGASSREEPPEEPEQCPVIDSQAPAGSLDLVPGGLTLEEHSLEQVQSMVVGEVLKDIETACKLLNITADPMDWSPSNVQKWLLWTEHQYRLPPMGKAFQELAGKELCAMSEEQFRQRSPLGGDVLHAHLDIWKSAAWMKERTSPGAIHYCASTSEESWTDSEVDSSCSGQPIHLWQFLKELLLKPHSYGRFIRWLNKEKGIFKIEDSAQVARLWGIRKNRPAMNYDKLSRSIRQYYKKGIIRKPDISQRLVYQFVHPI
How it was run: as §1

ETV7 = molecular target: T10, ETV7 (Homo sapiens, UniProt Q9Y603 1-341); details: protein: recombinant; tags: N-terminal GST; dsDNA, one strand shown
T10 sequence: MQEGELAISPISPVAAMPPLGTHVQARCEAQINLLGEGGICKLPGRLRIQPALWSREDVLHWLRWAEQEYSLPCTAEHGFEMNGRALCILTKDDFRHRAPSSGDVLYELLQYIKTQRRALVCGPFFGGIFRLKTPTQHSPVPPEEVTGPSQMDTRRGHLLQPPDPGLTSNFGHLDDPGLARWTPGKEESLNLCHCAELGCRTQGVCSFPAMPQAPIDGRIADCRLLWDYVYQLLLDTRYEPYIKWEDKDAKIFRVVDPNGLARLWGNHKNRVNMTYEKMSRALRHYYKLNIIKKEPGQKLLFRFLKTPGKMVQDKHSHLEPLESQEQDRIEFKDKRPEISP
How it was run: as §1

ELF5 = molecular target: T11, ELF5 (Homo sapiens, UniProt Q9UKW6-2 1-255); details: protein: recombinant; tags: N-terminal GST; dsDNA, one strand shown
T11 sequence: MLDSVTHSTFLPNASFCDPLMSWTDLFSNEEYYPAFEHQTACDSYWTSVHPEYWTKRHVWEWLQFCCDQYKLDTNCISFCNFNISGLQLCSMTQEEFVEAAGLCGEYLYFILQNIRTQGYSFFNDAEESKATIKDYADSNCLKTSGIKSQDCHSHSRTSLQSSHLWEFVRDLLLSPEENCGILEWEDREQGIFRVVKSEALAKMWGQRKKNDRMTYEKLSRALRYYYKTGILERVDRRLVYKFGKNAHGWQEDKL
How it was run: as §1

ETV3 = molecular target: T12, ETV3 (Homo sapiens, UniProt P41162-2 1-143); details: protein: recombinant; tags: N-terminal GST; dsDNA, one strand shown
T12 sequence: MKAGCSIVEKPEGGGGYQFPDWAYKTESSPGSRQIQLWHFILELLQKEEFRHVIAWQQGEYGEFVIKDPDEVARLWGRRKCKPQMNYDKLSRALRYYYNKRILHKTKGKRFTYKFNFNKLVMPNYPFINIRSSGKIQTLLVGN
How it was run: as §1

ETV6 = ETV6 (Homo sapiens, UniProt P41212 1-452); details: protein: recombinant; tags: N-terminal GST; dsDNA, one strand shown
How it was run: as §1

Chain of ETV5 (P41161 whole entry): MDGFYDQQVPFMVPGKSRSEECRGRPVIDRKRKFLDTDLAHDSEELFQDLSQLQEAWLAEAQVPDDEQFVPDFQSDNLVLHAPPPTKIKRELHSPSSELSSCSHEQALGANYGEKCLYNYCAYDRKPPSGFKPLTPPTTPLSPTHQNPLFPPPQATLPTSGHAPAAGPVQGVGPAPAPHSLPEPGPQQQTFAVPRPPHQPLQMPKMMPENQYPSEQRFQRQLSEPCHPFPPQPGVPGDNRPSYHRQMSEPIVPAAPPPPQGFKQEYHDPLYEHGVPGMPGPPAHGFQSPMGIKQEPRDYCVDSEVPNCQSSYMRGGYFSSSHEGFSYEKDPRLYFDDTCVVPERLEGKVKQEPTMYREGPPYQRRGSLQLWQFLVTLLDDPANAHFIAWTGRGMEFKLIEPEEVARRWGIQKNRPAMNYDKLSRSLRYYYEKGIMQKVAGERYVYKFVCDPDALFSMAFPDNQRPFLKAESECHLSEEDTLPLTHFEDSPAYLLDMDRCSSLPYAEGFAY
Chain of ELF4 (Q99607 whole entry): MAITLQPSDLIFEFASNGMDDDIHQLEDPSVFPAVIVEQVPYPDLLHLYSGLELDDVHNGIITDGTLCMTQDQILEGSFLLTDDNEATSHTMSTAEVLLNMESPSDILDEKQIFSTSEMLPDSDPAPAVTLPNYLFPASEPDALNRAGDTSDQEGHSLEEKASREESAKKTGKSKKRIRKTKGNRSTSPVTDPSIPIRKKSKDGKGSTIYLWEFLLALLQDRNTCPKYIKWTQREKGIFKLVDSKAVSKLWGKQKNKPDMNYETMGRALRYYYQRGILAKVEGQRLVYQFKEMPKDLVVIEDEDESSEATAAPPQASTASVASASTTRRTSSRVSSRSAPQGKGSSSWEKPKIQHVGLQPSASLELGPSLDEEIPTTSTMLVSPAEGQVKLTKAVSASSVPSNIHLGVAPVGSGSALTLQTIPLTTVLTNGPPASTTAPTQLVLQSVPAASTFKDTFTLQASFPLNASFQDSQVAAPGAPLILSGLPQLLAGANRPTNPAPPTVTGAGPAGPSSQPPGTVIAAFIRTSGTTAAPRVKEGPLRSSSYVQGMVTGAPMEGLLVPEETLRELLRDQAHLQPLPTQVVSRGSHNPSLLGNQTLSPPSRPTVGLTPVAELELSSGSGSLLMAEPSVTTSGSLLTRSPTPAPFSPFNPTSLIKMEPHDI
Chain of CRX (O43186 whole entry): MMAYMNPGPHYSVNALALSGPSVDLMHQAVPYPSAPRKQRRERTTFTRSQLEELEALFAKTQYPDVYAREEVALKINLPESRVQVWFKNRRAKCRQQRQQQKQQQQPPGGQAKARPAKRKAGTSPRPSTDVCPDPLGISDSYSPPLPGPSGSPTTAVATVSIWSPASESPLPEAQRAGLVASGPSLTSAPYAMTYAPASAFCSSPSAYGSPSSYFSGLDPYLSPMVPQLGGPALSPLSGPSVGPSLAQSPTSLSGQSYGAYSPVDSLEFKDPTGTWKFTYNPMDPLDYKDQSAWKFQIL
Chain of ETV6 (P41212 whole entry): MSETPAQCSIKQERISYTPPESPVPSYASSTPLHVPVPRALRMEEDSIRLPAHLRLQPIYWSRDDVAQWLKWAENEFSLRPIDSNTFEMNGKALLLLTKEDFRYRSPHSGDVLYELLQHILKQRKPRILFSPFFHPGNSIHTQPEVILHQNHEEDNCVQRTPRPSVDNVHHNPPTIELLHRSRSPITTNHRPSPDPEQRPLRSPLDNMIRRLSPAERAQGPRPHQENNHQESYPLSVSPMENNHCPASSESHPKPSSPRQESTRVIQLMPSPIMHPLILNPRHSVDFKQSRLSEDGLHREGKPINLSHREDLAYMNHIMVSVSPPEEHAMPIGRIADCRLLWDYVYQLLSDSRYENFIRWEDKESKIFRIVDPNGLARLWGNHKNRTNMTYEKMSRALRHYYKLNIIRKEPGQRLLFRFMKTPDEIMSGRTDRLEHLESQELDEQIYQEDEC
Chain of HSF1 (Q00613 whole entry): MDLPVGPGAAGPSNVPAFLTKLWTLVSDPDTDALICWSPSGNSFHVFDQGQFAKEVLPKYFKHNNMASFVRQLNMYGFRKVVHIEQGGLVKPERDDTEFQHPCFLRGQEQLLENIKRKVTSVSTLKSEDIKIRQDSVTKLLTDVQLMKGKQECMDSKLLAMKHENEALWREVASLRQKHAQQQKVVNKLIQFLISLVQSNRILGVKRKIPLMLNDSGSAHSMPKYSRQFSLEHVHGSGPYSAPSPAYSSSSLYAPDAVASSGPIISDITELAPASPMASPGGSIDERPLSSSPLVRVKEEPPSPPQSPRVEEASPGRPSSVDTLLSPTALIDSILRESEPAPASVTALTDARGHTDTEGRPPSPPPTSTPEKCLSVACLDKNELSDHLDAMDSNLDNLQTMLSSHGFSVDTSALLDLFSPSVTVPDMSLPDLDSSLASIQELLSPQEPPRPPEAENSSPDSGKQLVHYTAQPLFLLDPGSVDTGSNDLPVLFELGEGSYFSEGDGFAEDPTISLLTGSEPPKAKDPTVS
Chain of ETV1 (P50549 whole entry): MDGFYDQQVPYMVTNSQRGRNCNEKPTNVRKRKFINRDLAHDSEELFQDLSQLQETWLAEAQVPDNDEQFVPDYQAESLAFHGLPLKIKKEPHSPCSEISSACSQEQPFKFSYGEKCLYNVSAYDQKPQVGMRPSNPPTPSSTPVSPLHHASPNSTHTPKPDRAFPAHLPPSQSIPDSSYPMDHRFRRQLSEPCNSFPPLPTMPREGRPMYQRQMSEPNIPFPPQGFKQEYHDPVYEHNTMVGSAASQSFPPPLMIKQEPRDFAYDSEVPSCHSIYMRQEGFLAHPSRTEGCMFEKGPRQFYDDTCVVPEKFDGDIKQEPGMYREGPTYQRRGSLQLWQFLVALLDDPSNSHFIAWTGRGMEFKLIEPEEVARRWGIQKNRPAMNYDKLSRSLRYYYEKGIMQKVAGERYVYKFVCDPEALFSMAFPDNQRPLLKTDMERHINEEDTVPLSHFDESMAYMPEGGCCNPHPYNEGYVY

## TGGCTT
FEV
  binding signal: 1.34 fold enrichment (6-mer frequency, TF over GST control)
ETV5
  binding signal: 1.19 fold enrichment (6-mer frequency, TF over GST control)
HSF1
  binding signal: 1.38 fold enrichment (6-mer frequency, TF over GST control)
SPIC
  binding signal: 1.34 fold enrichment (6-mer frequency, TF over GST control)
ELF4
  binding signal: 1.28 fold enrichment (6-mer frequency, TF over GST control)
ELK4
  binding signal: 1.23 fold enrichment (6-mer frequency, TF over GST control)
ETV2
  binding signal: 1.3 fold enrichment (6-mer frequency, TF over GST control)
ELF3
  binding signal: 1.32 fold enrichment (6-mer frequency, TF over GST control)
CRX
  binding signal: 1.75 fold enrichment (6-mer frequency, TF over GST control)
ETV1
  binding signal: 1.1 fold enrichment (6-mer frequency, TF over GST control)
ERF
  binding signal: 1.27 fold enrichment (6-mer frequency, TF over GST control)
ETV3L
  binding signal: 1.17 fold enrichment (6-mer frequency, TF over GST control)
ETS2
  binding signal: 1.26 fold enrichment (6-mer frequency, TF over GST control)
SPDEF
  binding signal: 1.11 fold enrichment (6-mer frequency, TF over GST control)
ETV7
  binding signal: 1.31 fold enrichment (6-mer frequency, TF over GST control)
ELF5
  binding signal: 1.18 fold enrichment (6-mer frequency, TF over GST control)
ETV3
  binding signal: 1.18 fold enrichment (6-mer frequency, TF over GST control)
ETV6
  binding signal: 1.29 fold enrichment (6-mer frequency, TF over GST control)
